Bioassay records from PubChem BioAssay.
tim10-1 inh = tim10-1 yeast growth inhibition. 330,000 compounds, 2.2% hits. S. cerevisiae tim10-1 ts strain growth, BacTiter-Glo, 24 h. AID 463190. inhibition, % at 20 µM;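 active = inhibition of at least 40%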;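 also: mutant grown at 25 °C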
tim23-1 inh = inhibits growth of tim23-1 mutant yeast. S. cerevisiae tim23-1 growth, BacTiter-Glo luminescence, 24 h. inhibition, % at 20 µM. 330,000 compounds, 1.3% hits;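 active = growth inhibition of the mutant yeast at or above 50%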;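 also: temperature-sensitive mutant grown at 25 °C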
NALP1 inh = inhibitors of NALP1 inflammasome in yeast. S. cerevisiae NALP1/ASC/caspase-1 growth, X-gal OD620, 72 h. inhibition, % at 10 µM. 280,000 compounds, 0.61% hits. AID 2071; in the data active = inhibition mostly above about 24%, no sharp cut-off; inactive = mostly below about 32%
PfHsp90 yeast 2 = growth inhibition of yeast expressing Plasmodium Hsp90 | 310,000 compounds, 0.32% hits | S. cerevisiae expressing PfHsp90, BacTiter-Glo ATP, 48 h; yeast lacking PDR1 and PDR3 efflux regulators | AID 504621 | inhibition, % at 9.4 µM;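 active = every replicate shows inhibition above about 80%, whatever the replicate mean, limit read from the data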
SKKanGAS inh = inhibitors of SKKanGAS S. pyogenes growth in kanamycin (SK-promoter or general growth effect). BacTiter-Glo, 6 h. inhibition, % at 7.5 µM. 300,000 compounds, 1.3% hits. AID 1662;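 active = mean replicate score, as percent of positive control median, at least 50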;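 also: strain carries kanamycin resistance gene driven by streptokinase promoter and grows in 40 µg/ml kanamycin; loss of luminescence reflects streptokinase promoter inhibition or plain growth inhibition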
TIM10 inh = TIM10 yeast growth inhibition | S. cerevisiae TIM10 strain growth, BacTiter-Glo luminescence, 24 h | 330,000 compounds, 1.4% hits | inhibition, % at 10 µM;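 active = inhibition of 40% or more at the single tested concentration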;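 also: wild-type TIM10 isogenic control strain grown at permissive 25 °C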
tim10-1 conf = confirmation of tim10-1 mutant yeast growth inhibitors; shares compounds with tim10-1 inh; S. cerevisiae tim10-1 ts strain growth, BacTiter-Glo, 24 h; inhibition, % at 20 µM; 7,400 compounds, 56% hits; AID 463213;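 active = inhibition of yeast growth at or above a set limit in either of two repeat tests at 20 µM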;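 also: tim10-1 mutant grown at permissive 25 °C to find synthetic lethal compounds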
Hits are given with their value; i = inactive; nt = no result shown. Sampled rows, rich in hits. Any-hit rate of the full collection: about 4.8%.

SMILES	tim10-1 inh	tim23-1 inh	NALP1 inh	PfHsp90 yeast 2	SKKanGAS inh	TIM10 inh	tim10-1 conf
Cc1ccc(C2(C(F)(F)F)NC(=O)N3CCN=C3S2)cc1 (stereo not given)	i	i	i	i	i	i	nt
Cc1scc(C(=O)NNC(=S)NCC2CCCO2)c1-c1ccccc1 (stereo not given)	i	i	i	i	i	i	nt
COCCn1c(CN2CCN(c3cccc(Cl)c3)CC2)nc2c1c(=O)n(C)c(=O)n2C	i	i	i	i	i	i	nt
COc1cc(C)ccc1OCc1cc(C(=O)N2CCC(c3ccc(F)cc3)C2)no1 (stereo not given)	41.0	i	i	i	i	i	26.9
CCOC(=O)/C=C/C(=O)Nc1ccccc1C(=O)NC1CCCCC1	46.3	i	i	i	i	i	i
CCc1ccc(NC(=O)Cn2nnc(C(=O)NCCc3ccc(OC)c(OC)c3)c2N)cc1	i	i	i	i	i	i	nt
COc1ccc(C(=O)O/N=C(\N)c2ccccc2Cl)cc1OC	62.9	i	i	i	i	i	52.5
O=C(N=Nc1ccc(NOC(=O)c2ccccc2Br)cc1)c1ccccc1O	49.6	i	i	nt	i	i	37.0
COC(=O)c1ccccc1NC(=S)NC(=O)COc1ccc(C)cc1	i	i	nt	i	i	i	nt
CCc1sc(C(=O)Nc2ncccc2O)cc1C	i	i	i	nt	i	i	nt
CCOC(=O)C1=C(C)Nc2ccccc2N=C1NC(=O)C(CC)c1ccccc1 (stereo not given)	i	i	i	i	i	i	nt
CCOC(=O)c1c(C)[nH]c(=S)c(C#N)c1-c1ccc(Cl)cc1	54	i	i	i	i	i	i
CC1(C)Cc2noc(N)c2C(C)(C)N1OC(=O)c1ccccc1	i	i	i	i	i	i	nt
C(=N\N1CCOCC1)/c1cn(-c2ccccc2)nc1-c1ccccc1	48.9	i	i	i	i	i	39.8
CN1C(=O)/C(=C\c2ccccc2F)Sc2ccc(C(=O)NC3CCN(Cc4ccccc4)CC3)cc21	43	i	i	i	83	i	i
CSc1ccc(S(=O)(=O)NCc2ccccc2)cc1	46	i	i	i	i	i	31
Cc1ccc(Sc2oc(/C=N/n3cnnc3)cc2Br)cc1	46	i	i	i	i	i	i
CCOC(=O)Cc1cc(=O)n2[nH]c(C)cc2n1	i	i	i	i	i	i	nt
CCCN(CC(=O)Nc1ccccc1C)C(=O)COc1c(Cl)cccc1Cl	i	i	nt	i	i	i	nt
CCC1CCCCN1S(=O)(=O)c1ccc(NC(=O)c2snnc2C)cc1 (stereo not given)	i	i	i	i	i	i	nt
O=C(NCC(c1ccco1)N1CCN(c2ccccc2)CC1)OCc1ccccc1 (stereo not given)	41	i	i	i	i	i	i
O=C1S/C(=C\c2ccc(O)c([N+](=O)[O-])c2)C(=O)N1Cc1cccc([N+](=O)[O-])c1	i	i	i	i	i	i	nt
COc1ccc(S(=O)(=O)NCCCN2CCOCC2)cc1F	i	i	i	i	i	i	nt
CCOc1ccc(-n2c(C)nc3cc(C(=O)NCc4ccc5c(c4)OCO5)ccc32)cc1	47	i	i	i	i	i	35
S=C1NC(c2cccs2)=CC(c2ccc(Br)cc2)N1 (stereo not given)	40.5	i	i	i	i	i	32.6
SMILES	tim10-1 inh	tim23-1 inh	NALP1 inh	PfHsp90 yeast 2	SKKanGAS inh	TIM10 inh	tim10-1 conf
S=C(NCc1cccnc1)NCc1cccnc1	i	i	i	i	i	i	nt
COc1ccc(O)c(C2NC(CC(C)C)(C(=O)O)C3C(=O)N(Cc4ccccc4)C(=O)C23)c1 (stereo not given)	i	i	i	nt	i	i	nt
CCOC(=O)c1sc(NC(=O)C2CC2)cc1C	54	i	i	i	i	i	i
Nc1cc(C(=O)O)ccc1N1CCCCC1	i	i	i	i	i	i	nt
CC(C)CCN(C(=O)Nc1ccccc1)C(C)c1cccs1 (stereo not given)	43	i	i	nt	nt	i	31
COc1ccc(C(CNC(=O)c2oc3cc(Br)ccc3c2C)N2CCCCC2)cc1 (stereo not given)	42	i	i	i	i	i	i
C/C(=N\Nc1cc(C(F)(F)F)ccc1Cl)c1ccccc1O	47	i	i	i	i	i	38
CSc1ccccc1C(=O)NC1CCCN(c2ccc(C(F)(F)F)cn2)C1 (stereo not given)	43	i	i	i	i	i	i
O=C(O)/C=C/c1cn(-c2ccccc2)nc1-c1ccccc1	i	i	i	i	i	i	nt
CC(C)=NOC(=O)c1ccc(-c2ccccc2)cc1	54	i	i	i	i	i	42
CCOc1ccc2nc(SC3CC(=O)N(c4cccc(OC)c4)C3=O)sc2c1 (stereo not given)	42	i	i	i	i	i	37
CCC/C(O)=C1\C(=O)CCCC1=NCCc1c(C)[nH]c2ccc(C)cc12	i	i	nt	i	i	i	nt
CCCn1c2ccccc2c2nnc(SCC(=O)Nc3c(C)n(C)n(-c4ccccc4)c3=O)nc21	i	i	i	i	i	i	nt
O=C(Nc1ccc(Cl)cc1)NC1CCCCC1Cc1ccco1 (stereo not given)	47	i	i	i	i	i	41
COc1ccc(/C=C2\Sc3ccc(C(=O)NCCN4CCCCCC4)cc3N(C)C2=O)cc1	i	i	i	i	i	i	nt
COc1ccc(OC)c(NC(=O)Cc2coc3ccc4ccccc4c23)c1	42	i	i	i	i	i	i
CCOC(=O)C1CCN(C(=O)c2ccco2)CC1	i	i	i	i	nt	i	nt
O=C(O)c1cccc(NC(=S)NC(=O)c2ccc(-c3ccc(Cl)cc3)o2)c1	i	i	i	i	i	i	nt
COc1cccc(-c2nc3ccc(O)cc3c(=O)o2)c1	54.7	i	i	i	i	i	i
CC1CC(C)CN(C(=O)/C(=C\c2ccccc2)c2ccccc2)C1 (stereo not given)	i	i	i	i	i	i	nt
Cc1c(C(=O)Nc2ccc(OC(F)(F)F)cc2)sc2nc3n(c(=O)c12)CCC3	i	i	i	i	i	i	nt
CCN(CC)CCCN(Cc1cc2cc3c(cc2[nH]c1=O)OCO3)C(=S)NC	i	i	i	i	i	i	nt
COc1cc(C(=O)Nc2ccc(S(=O)(=O)N3CCCCC3C)cc2)cc(OC)c1OC (stereo not given)	46.2	i	i	i	i	i	37.6
CN(Cc1ccccc1)S(=O)(=O)c1ccc(NC(=S)NC(=O)C(C)(C)C)cc1	i	i	i	i	i	i	nt
CCCCNc1cc(NC(C)=O)cc2cc(OC)c(OC)cc12	44	i	i	i	i	i	i
C/C(=N\Nc1cc(Cl)nc(C)n1)c1ccccc1	41	i	i	nt	i	i	39
O=C(c1nnsc1S(=O)(=O)c1ccc(Cl)cc1)N1CCOCC1	i	i	i	i	i	i	nt
Brc1ccc(N=Nc2ccc3ccccc3n2)cc1	40	i	i	i	i	i	i
N=C1/C(=C/c2ccc(-c3cccc(C(=O)O)c3)o2)C(=O)N=C2SC(CC(=O)N3CCOCC3)=NN12	i	i	i	i	i	i	nt
Nc1nonc1-n1nnc(C(=O)c2ccccc2)c1-c1ccccc1	40.9	i	i	i	i	i	i
